aSyn UTR act: Activators via SNCA 5'UTR binding, MLPCN; alpha-synuclein 5'UTR reporter, activators screen; hit rate 7.1% among 300,000; activity score, % (tested at 7.5 µM), hits read low; in the data active means activity score below about -60%
Numbers without * were called inactive. The list is a sample of the results.

SMILES	aSyn UTR act
CCOC(=O)c1c(C)oc2c(F)c(F)c(F)c(F)c2c1=O	-85*
Cc1cc(C(=O)CSc2nnnn2C)c(C)n1C1CC1	-69*
Cc1ccc(OCc2cc(C(=O)N3CCN(C)C[C@@H]3c3ccccc3)no2)cc1C	-106*
COc1ccccc1C(=O)COC(=O)c1ccccc1O	-104*
O=C(/C(=C/c1ccc(Cl)cc1)c1nc2ccccc2[nH]1)c1cccs1	-178*
O=C(Nc1nccs1)c1ccc(-c2cccc([N+](=O)[O-])c2)o1	-175*
CCCCOc1ccc(C(=O)N2CCCC2)cc1	-63*
COC(=O)/C(=C\C(=O)c1ccccc1)Nc1ccc(OC)cc1	-93*
Cc1ccc2nc(NC(=O)CN3CCOCC3)sc2c1	-107*
Oc1c(Br)cc(Br)cc1C=Nc1ccc2c(c1)OCO2	-66*
O=C(CNC(=O)c1cccs1)c1ccc(Br)cc1	-176*
O=C(c1cccs1)c1no[n+]([O-])c1C(=O)c1cccs1	63
CC(C)CC(=O)Nc1ccc2ccccc2c1	-99*
COc1ccc(-c2ccc(OC)cc2)cc1	-120*
COc1cc(/C=C/c2ccc3cccc(O)c3n2)cc(Cl)c1OC	-88*
CCCc1nnc(NC(=O)c2cc3ccccc3o2)s1	-88*
Cc1ccc(/C=C/C(=O)Nc2cc(C)on2)cc1	-227*
O=C(CCc1nnc(CCCc2ccccc2)o1)NCCCC1CCCC1	-116*
C=CCN1c2ccccc2[C@]23C[C@@H](C(=O)OC)N(C(=O)c4cc(C)oc4C)C2=NC(C(=O)OC)=C(C(=O)OC)[C@H]13	-62*
COc1ccccc1CN1CC(C(=O)N2CCCCO2)CCC1=O (stereo unspecified)	-77*
CC(C)NC(=O)c1ccc(COc2ccc(C(C)(C)C)cc2)o1	-136*
COc1cc(C=O)ccc1OCCCOc1ccccc1[N+](=O)[O-]	-95*
COc1cc(/C=N\Nc2nc3ccccc3[nH]2)cc(OC)c1OC	-82*
CCc1ccc(NC(=O)c2cccnc2)cc1	-79*
O=C(NC1CCCCCC1)C(=S)NCc1ccccc1	-86*
SMILES	aSyn UTR act
CCOc1cccc(-c2nnc3n2N=C(c2cc(OC)ccc2OC)CS3)c1	63
Cc1occc1C(=O)Nc1nnc(-c2cccs2)s1	-351*
CC(C)(C)c1ccc(-c2cc(N)n[nH]2)cc1	91
c1ccc(-c2cccc(-c3ccccn3)n2)nc1	77
CCCCN1CC(O)=C(c2nc3ccccc3s2)C1=N	-167*
Oc1nc(Nc2ccccc2)sc1/C=C1\C=Nc2ccccc21	-112*
Cc1ccc(NC(=O)COc2ccccc2C(=O)Nc2ccccc2)cc1Cl	-82*
COc1ccc(/C=N/NC(=O)c2ccncc2)cc1COc1ccc(NC(C)=O)cc1	80
CCc1ccc(OCC(=O)Nc2ncn[nH]2)cc1	-87*
CC(=O)Nc1ccc(NC(=S)NC(=O)/C=C/c2ccc(Cl)cc2)cc1	-75*
Cc1cc(N2CCN(C)CC2)ccc1NC(=O)c1c2c(nc3ccccc13)CCN(Cc1ccccc1)C2	92
C=CCS/C(N)=N\N=C\c1c(O)ccc2ccccc12	-195*
CN(c1cnn(-c2ccccc2)c(=O)c1Cl)n1cccc1	-83*
Cc1ccc(NCC(=O)N=Nc2c(O)[nH]c3ccc([N+](=O)[O-])cc23)cc1	-172*
Nc1ccc(Oc2ccccc2-c2ccccc2)cc1	104
CCC(=O)NC(=S)Nc1ccc(NC(=O)c2ccco2)cc1	-86*
O=S(=O)(c1ccc(Cl)cc1)N1c2ccccc2Oc2nc3ccccc3nc21	-96*
CC(C)c1ccc2nc(SCC(=O)NCC3CCCO3)c(C#N)cc2c1 (stereo unspecified)	-143*
CS(=O)(=O)c1cnc2c(-c3ccsc3)cnn2c1N	-85*
Cc1c(C(=O)Nc2nc3ccccc3[nH]2)oc2ccccc12	-258*
CCN1/C(=C\C(=S)Nc2ccccc2)Sc2ccccc21	-144*
O=C(c1ccc(F)cc1)c1cnc(Nc2ccccc2)s1	-161*
COCCNc1oc(-c2ccc(C)cc2)nc1C#N	-107*
CCCc1cc(=O)n2[nH]cc(-c3ccc(Cl)cc3)c2n1	71
O=C(O)c1ccc(N/N=C/c2ccc(-c3ccccc3)cc2)cc1	-78*
SMILES	aSyn UTR act
CC1CCCCN1CCNC(=O)c1ccc2c(=O)n(CCc3ccccc3)c(=O)[nH]c2c1 (stereo unspecified)	-79*
CC(/C=C/c1ccccc1)=N\Nc1ccccc1[N+](=O)[O-]	-150*
Cn1cnnc1SCC(=O)c1c[nH]c2ccccc12	-92*
CCCOc1ccc(-c2nc(=S)[nH][nH]2)cc1	-77*
COc1ccc(NC(=O)CCC(=O)Nc2ccc3nc(N4CCOCC4)cc(C)c3c2)c(OC)c1	-94*
O=C(O)c1ccc(N/N=C/c2ccc(OC(=O)c3ccccc3Cl)cc2)cc1	57
CSc1ccccc1OCc1cc(C(=O)N2CCN(C3CCCC3)C(=O)C2)no1	-112*
Cc1ccc(S(=O)(=O)N(C)CC(=O)N/N=C/c2ccc(C)o2)cc1	46
COc1ccc(-c2noc(-c3ccco3)n2)cc1OC	-110*
CN(C)CCCn1cnc2c(c1=N)C(c1ccccc1)c1ccc3ccccc3c1O2 (stereo unspecified)	90
Cc1c(C(=O)Nc2ccc(N3CCOCC3)cc2)oc2ccccc12	-166*
Cc1ccc(NC(=O)C2=C(O)c3sccc3N(C)S2(=O)=O)cc1	-101*
C=CCNc1nc(-c2ccc(OC)cc2OC)cs1	-321*
O=[N+]([O-])c1nn(-c2ccccc2)n(O)c1=NC1CCN(Cc2ccccc2)CC1	76
CC(=O)c1c(C)[nH]c(C(=O)CSc2ccc(F)cc2)c1C	-182*
O=C(O)C(=O)/C(=C\c1ccc(Cl)cc1)c1ccc2ccccc2n1	-226*
COc1cc(-c2nnn(CC(=O)NC3CCS(=O)(=O)C3)n2)ccc1OCc1ccccc1 (stereo unspecified)	-126*
CCCC(=O)Nc1sc2c(c1C#N)CCCCC2	-167*
S=C(N/N=C1\CCc2ccccc21)NC1CCCCC1	-106*
O=C(Nc1nccs1)c1cncc(Br)c1	-145*
O=C(N/N=C/C=C/c1ccccc1)c1cc2c(ccc3ccccc32)o1	-80*
N#Cc1ccccc1CSc1ccc(-c2nc3ccccc3[nH]2)cn1	-120*
O=C(Nc1cccc2ncccc12)c1ccc(-c2ccc(Br)cc2)o1	-79*
O=C1N(c2ccccc2)C[C@@H]2C[C@@H](c3cc4ccccc4o3)N3CCC[C@@]123	-594*
CCNC(=O)COC(=O)c1ccc(-c2nc3ccccc3s2)s1	-67*
SMILES	aSyn UTR act
Cc1ccc(N2C(=O)c3ccccc3NC2(C(=O)O)c2ccccc2)cc1Cl (stereo unspecified)	-68*
CCc1ccc2c(c1)/C(=C/C(=O)c1cccs1)C(=O)N2	-65*
CCc1nc2oc3ccc(C)cc3c(=O)c2cc1C(=O)OC	-201*
Cc1nc(NC(=O)CCc2ccccc2)sc1C	-86*
Cc1cccc(NC(=O)CSc2nccn2Cc2ccco2)c1	-89*
CC(=O)c1cccc(NC(=S)NC(=O)c2cncc(Br)c2)c1	-109*
Cc1c(C(=O)N2CCN(C)CC2)oc2ccc(Br)cc12	-104*
Cc1cccc(NC(=O)CNc2cc(C)ccc2C)c1	-68*
COc1ccccc1Oc1ccc(-c2cnc3ccccc3n2)cc1[N+](=O)[O-]	-74*
CCn1cnc2cc(NC(=O)c3cccs3)ccc21	-109*
COc1ccc(Cc2nn3c(-c4ccccc4Br)nnc3s2)cc1	37
CC1=Nc2ccccc2/C1=C/c1sc(=N)n(-c2nccs2)c1O	63
c1ccc(-c2onc(-c3ccco3)c2-c2ccc3[nH]ccc3c2)cc1	-65*
Cc1cc(=O)oc2cc(NC(=O)c3ccccc3Cl)ccc12	-201*
